# Results: PubChem BioAssay
# Activity calls are given as the source filed them.
# Experiments:
# [1] = tested on: Human papillomavirus type 1a protein E7 (residues 44-93); assay: HPV1a E7 fragment binders on microarrays, primary screen, biochemical, small-molecule microarray, residues 44-93, 635 nm fluorescence (AID 1108); conditions: small-molecule microarray binding, fluorescence 635 nm; higher = more signal;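 further: E7 fragment applied at 1 µg/mL in TBST for 1 h at 4 C; score combines spot fluorescence with its signal to noise ratio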
# [2] = modulators of HCV replicon luciferase signal, primary screen, HCV replication inhibitor project, Huh7 cells, luciferase reporter (AID 1109); conditions: 48 h, higher = more signal;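 further: huh7 hepatoma cells harbouring a luciferase neomycin HCV replicon reporter; luciferase luminescence as measure of HCV replicon replication; test concentration not given here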
# [3] = target: Left-right determination factor 2 (Homo sapiens) (UniProt O00292); assay: LEFTY2 binders on small-molecule microarrays, primary screen, biochemical, small-molecule microarray, 635 nm fluorescence scan (AID 1110); conditions: LEFTY2 binding, higher = more signal
# Sequence of Left-right determination factor 2 (Homo sapiens) (O00292 whole entry, looked up): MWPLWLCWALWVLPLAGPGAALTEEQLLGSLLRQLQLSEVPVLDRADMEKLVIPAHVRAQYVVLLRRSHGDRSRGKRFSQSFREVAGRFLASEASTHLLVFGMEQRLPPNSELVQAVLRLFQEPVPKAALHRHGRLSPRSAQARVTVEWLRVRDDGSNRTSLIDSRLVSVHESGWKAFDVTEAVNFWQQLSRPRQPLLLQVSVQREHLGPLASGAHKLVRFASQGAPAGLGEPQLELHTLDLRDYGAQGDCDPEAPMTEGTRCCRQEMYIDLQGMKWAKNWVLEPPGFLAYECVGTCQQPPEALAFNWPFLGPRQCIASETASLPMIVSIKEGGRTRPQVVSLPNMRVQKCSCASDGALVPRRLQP
# [4] = target: Calmodulin-1 (Homo sapiens) (UniProt P0DP23); assay: CALM1 binders on microarrays, EGTA buffer, profiling panel, biochemical, small-molecule microarray, Cy5-labelled CALM1 (AID 1111); conditions: Cy5-CALM1 binding fluorescence, higher = more signal;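 further: labelled calmodulin applied in Tris saline Tween buffer holding calcium plus EGTA and DTT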
# [5] = target: Calmodulin-1 (Homo sapiens) (UniProt P0DP23); assay: calcium-bound CALM1 binders on microarrays, profiling panel, artefact control for SMM control-protein annotation, biochemical, small-molecule microarray, Cy5-labelled CALM1, plus calcium (AID 1112); conditions: Cy5-CALM1 binding fluorescence, higher = more signal;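 further: score merges spot fluorescence with signal to noise from triplicate slides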
# [6] = small-molecule microarray binders of probe aWnt5a, primary screen, biochemical, biotinylated probe, 635/667 nm fluorescence (AID 1113); conditions: higher = more signal;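 further: score merges 667 nm fluorescence intensity with signal-to-noise per printed feature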
# [7] = small-molecule microarray binders of probe aShh, primary screen, biochemical, biotinylated probe, 635/667 nm fluorescence (AID 1114); conditions: higher = more signal;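 further: probe is biotin-labelled aShh protein from a stem cell growth factor screen; measures binding of labelled protein to compounds printed on the slide; score merges feature fluorescence at 667 nm with signal-to-noise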
# [8] = small-molecule microarray binders of probe aNog, primary screen, biochemical, biotinylated probe, 635/667 nm fluorescence (AID 1115); conditions: higher = more signal;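 further: probe is biotinylated aNog protein used at 0.15 µg/mL for 1 h at 4 C; z-score combines 667 nm fluorescence of each spot with its signal to noise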
# [9] = target: Torsin-1A-interacting protein 1 (Homo sapiens) (UniProt Q5JTV8); assay: LAP1 binders from COS7 cell lysate, primary screen, small-molecule microarray, 635/667 nm fluorescence (AID 1116); conditions: COS7-hLAP1 lysate binding, 635 nm fluorescence, higher = more signal
# Sequence of Torsin-1A-interacting protein 1 (Homo sapiens) (Q5JTV8 whole entry, looked up): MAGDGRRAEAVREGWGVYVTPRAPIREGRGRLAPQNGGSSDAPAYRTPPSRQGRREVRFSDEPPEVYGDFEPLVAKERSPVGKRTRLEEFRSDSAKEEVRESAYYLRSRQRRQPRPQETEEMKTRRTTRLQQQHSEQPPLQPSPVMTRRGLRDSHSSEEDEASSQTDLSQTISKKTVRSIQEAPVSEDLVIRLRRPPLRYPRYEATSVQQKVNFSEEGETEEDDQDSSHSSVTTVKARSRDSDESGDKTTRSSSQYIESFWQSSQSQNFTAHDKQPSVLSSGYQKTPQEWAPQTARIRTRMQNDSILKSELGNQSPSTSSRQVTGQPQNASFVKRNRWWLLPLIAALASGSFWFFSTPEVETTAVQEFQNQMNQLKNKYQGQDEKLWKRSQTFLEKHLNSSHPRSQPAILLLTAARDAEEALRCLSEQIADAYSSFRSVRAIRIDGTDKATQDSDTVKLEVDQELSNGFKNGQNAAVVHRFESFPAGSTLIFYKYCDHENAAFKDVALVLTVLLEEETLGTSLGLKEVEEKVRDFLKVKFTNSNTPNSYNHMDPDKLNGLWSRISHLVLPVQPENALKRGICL
# [10] = target: Alpha-bungarotoxin (Bungarus multicinctus) (UniProt P60615); assay: alpha-bungarotoxin binders on microarray, profiling panel, artefact control for SMM control protein annotation, biochemical, small-molecule microarray, Alexa647 label, 635/667 nm fluorescence (AID 1117); conditions: alpha-BTX-A647 binding fluorescence, higher = more signal
# Sequence of Alpha-bungarotoxin (Bungarus multicinctus) (P60615 whole entry, looked up): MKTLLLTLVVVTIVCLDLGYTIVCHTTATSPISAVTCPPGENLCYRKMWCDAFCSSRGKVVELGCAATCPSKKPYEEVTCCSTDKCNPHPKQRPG
# Albumin (Bos taurus) = Albumin (Bos taurus) (UniProt P02769); assay: bovine serum albumin binders on microarray, profiling panel, artefact control for SMM control protein annotation, biochemical, small-molecule microarray, Alexa647 label, 635/667 nm fluorescence (AID 1118); conditions: BSA-A647 binding, fluorescence 635 nm, higher = more signal;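 further: score merges 667 nm emission intensity and signal-to-noise per printed compound spot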
# Sequence of Albumin (Bos taurus) (P02769 whole entry, looked up): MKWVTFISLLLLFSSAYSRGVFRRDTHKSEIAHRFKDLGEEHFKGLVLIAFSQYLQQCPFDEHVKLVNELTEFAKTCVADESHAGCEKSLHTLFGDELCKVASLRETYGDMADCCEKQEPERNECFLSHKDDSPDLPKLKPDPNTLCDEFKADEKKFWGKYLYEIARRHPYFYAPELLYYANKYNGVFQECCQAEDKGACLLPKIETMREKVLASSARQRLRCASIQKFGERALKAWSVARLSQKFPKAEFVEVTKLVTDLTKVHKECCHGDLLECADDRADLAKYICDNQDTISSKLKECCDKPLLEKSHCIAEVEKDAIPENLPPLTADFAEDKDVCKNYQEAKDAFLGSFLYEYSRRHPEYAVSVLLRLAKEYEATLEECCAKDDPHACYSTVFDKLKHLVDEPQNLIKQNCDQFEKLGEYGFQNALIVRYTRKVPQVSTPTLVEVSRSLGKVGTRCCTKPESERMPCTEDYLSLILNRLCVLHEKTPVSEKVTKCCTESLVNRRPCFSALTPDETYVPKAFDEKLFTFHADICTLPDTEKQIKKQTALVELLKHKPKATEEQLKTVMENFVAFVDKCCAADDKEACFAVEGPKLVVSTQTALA
# [11] = small-molecule microarray binders of probe aXIP, primary screen, biochemical, NeuroSMM set, 635/667 nm fluorescence (AID 1119); conditions: higher = more signal, called active from +8 up or from −8 down;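 further: probe is the protein aXip251-270 applied at 1 µg/mL to compound-printed slides; binding of probe to printed compounds measured as 667 nm fluorescence plus signal to noise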
# [12] = small-molecule binders of probe aNOTCH3, primary screen, biochemical, small-molecule microarray, 635/667 nm fluorescence (AID 1120); conditions: higher = more signal;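 further: probe is a biotin-tagged antibody raised against NOTCH3 rather than NOTCH3 protein; score merges spot fluorescence near 667 nm with spot signal to noise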
# [13] = small-molecule binders of probe aNOTCH2, primary screen, biochemical, small-molecule microarray, 635/667 nm fluorescence (AID 1121); conditions: higher = more signal;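 further: score merges feature fluorescence read at 667 nm with its signal to noise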
# [14] = target: Carbonic anhydrase 2 (Homo sapiens) (UniProt P00918); assay: CAII small-molecule binders, profiling panel, biochemical, small-molecule microarray, Alexa647-labelled CAII (AID 1122); conditions: CAII-A647 binding fluorescence, higher = more signal
# [15] = COS7 lysate on small-molecule microarray, probe aHis, 635 nm (AID 1123); conditions: COS7 cell lysate, fluorescence, higher = more signal;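 further: z-score combines 667nm fluorescence intensity with signal-to-noise per printed compound spot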
# [16] = compound binding in COS7 lysate, probe aLAP1, primary screen, cell lysate, small-molecule microarray (AID 1124); conditions: probe aLAP1, fluorescence, higher = more signal;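 further: lysate comes from COS7 cells expressing LAP1 and is applied at 0.3 µg/mL; score merges spot fluorescence near 667 nm with signal-to-noise over triplicate slides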
# Sam68 (KHDRBS1) = assay: Sam68 small-molecule binders, primary screen, biochemical, small-molecule microarray, 635 nm fluorescence (AID 1125); conditions: small-molecule microarray binding, higher = more signal;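 further: score merges 667 nm channel intensity with signal to noise over triplicate slides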
# [17] = tested on: Chordin-like protein 2 (CHRDL2); assay: CHRDL2 small-molecule binders, primary screen, biochemical, small-molecule microarray, 635 nm fluorescence (AID 1126); conditions: small-molecule microarray binding, fluorescence 635 nm; higher = more signal;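 further: printed compound slides probed with Chrdl2 protein at 4 µg/mL for 1 h at 4 C; score merges 667 nm emission intensity with signal to noise over three replicate slides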
# [18] = target: Concanavalin-A (Canavalia ensiformis) (UniProt P02866); assay: ConA small-molecule binders, primary screen, artefact control for SMM control protein annotation, biochemical, small-molecule microarray, Alexa647 label, 635 nm (AID 1127); conditions: ConA-A647 binding fluorescence, higher = more signal;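 further: z combines 667 nm emission intensity with signal-to-noise across three replicate slides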
# Sequence of Concanavalin-A (Canavalia ensiformis) (P02866 whole entry, looked up): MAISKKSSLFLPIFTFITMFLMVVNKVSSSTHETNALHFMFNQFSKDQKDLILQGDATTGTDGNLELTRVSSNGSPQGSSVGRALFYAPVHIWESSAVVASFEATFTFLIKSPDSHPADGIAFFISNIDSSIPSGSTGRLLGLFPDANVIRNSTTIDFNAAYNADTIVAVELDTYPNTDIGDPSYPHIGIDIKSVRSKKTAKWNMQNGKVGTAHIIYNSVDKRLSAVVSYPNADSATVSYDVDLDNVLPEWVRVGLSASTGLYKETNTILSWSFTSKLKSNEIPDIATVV
SMILES,composite z-score [1],z-score [2],composite z-score [3],composite z-score [4],composite z-score [5],composite z-score [6],composite z-score [7],composite z-score [8],composite z-score [9],composite z-score [10],composite z-score (Albumin (Bos taurus)),composite Z-score [11],composite z-score [12],composite z-score [13],composite z-score [14],composite z-score [15],composite z-score [16],composite z-score (Sam68 (KHDRBS1)),composite z-score [17],composite z-score [18]
C=CCC(OC(C)=O)[C@@H]1[C@@H](N(Cc2ccc(-c3cccc(C(F)(F)F)c3)o2)C(=O)Cc2ccc(OC)cc2)c2cc(OCCCO)ccc2N1C(=O)Cc1ccc2ccccc2c1 (stereo not given in full),-0.763,0.685,-0.429,-0.472,-0.427,-0.0383,-0.206,-0.463,-0.33,0.553,0.315,-0.0998 (inactive),-0.158,-0.14,-0.121,0.631,-0.31,-0.0204,-0.0929,-0.0477
C=CCN1C(=O)[C@]2(O[C@H](CCO)[C@@H]([Si](C)(C)c3ccc(OC)cc3)[C@@H]2C)c2cc(N3C(=O)COc4ccccc43)ccc21,1.32,-5.2,0.181,0.966,0.325,-0.0134,-0.0858,0.0599,-0.0988,0.429,0.427,0.0421 (inactive),0.0039,-0.175,0.418,0.751,0.78,0.804,-0.153,0.919
O=C1OCCC=C[C@H]2OC34C=CCN(c5ccc(Cl)cc5)C(=O)[C@H]3N(CCCCCCO)C(=O)[C@@H]4C12 (stereo not given in full),-0.344,-0.476,-1.25,-0.869,-0.593,-0.152,-0.109,0.0422,-0.307,-1.35,-0.418,0.318 (inactive),-0.122,-0.218,0.802,-0.328,-0.256,-0.156,-1.16,-0.941
CN(C)C(=O)[C@]1(CCS(=O)(=O)c2ccccc2)N=C(c2ccc(OCCCO)cc2)O[C@@H]1c1ccccc1,1.44,-2.25,0.389,1.72,0.513,-0.034,0.582,-0.565,1,0.915,0.907,0.462 (inactive),0.201,-0.0676,0.769,2.99,0.565,1.3,-0.0707,0.937
COC(=O)C(CC#Cc1ccc2c(c1)[C@]1(C(=O)N2)[C@H](c2ccc(OCCO)cc2)N2[C@H](c3ccccc3)[C@H](c3ccccc3)OC(=O)[C@H]2[C@@H]1C(=O)N1CCN(c2ncccn2)CC1)C(=O)OC,0.233,-1.49,1.28,1.48,0.43,-0.0286,0.214,-0.889,1.2,1.3,0.621,0.434 (inactive),0.176,0.0296,0.62,1.71,0.832,1.3,0.441,1.16
COC(=O)[C@@]1(Cc2ccccc2)[C@H]2c3cc(C(=O)N4CCCC4)n(CCSCCO)c3C[C@H]2CN1C(=O)c1ccccc1,1.45,-1.12,-0.491,2.26,1.29,0.145,0.417,2.24,2.04,0.606,1.05,-0.176 (inactive),0.543,0.187,0.841,3.57,1.22,1.12,-0.997,0.554
C=C(C(=O)CC[C@@H](OC(=O)c1ccccc1-c1ccccc1C(=O)O)c1ccccc1OCCO)C(C)C,1.38,-2.63,0.355,0.0583,-0.7,-0.0405,0.232,-0.409,0.202,1.05,0.287,-0.28 (inactive),-0.0111,-0.108,0.734,0.418,0.175,1.21,0.935,0.866
[N-]=[N+]=Nc1ccccc1C[C@@]1(C(=O)O)N=C(c2ccc(OCCCO)cc2)O[C@@H]1c1ccccc1N=[N+]=[N-],1.26,-1.26,0.0656,2.45,1.12,-0.034,0.108,1.27,1.79,1.32,0.612,0.95 (inactive),0.126,0.13,0.457,2.49,1.66,1.3,-0.91,1.15
COc1ccc(C(=O)Nc2cccc(CN3C(=O)[C@]4(O[C@H](CCn5cc([C@H](O)c6ccccc6)nn5)[C@@H]([Si](C)(C)c5ccc(OC)cc5)[C@@H]4C)c4ccccc43)c2)cc1,1.38,-5.19,0.126,-0.0002,-0.614,-0.13,-0.0793,0.189,0.361,1.09,-0.215,-0.213 (inactive),0.0916,-0.0986,0.169,0.18,-0.206,0.962,0.153,0.587
